Pf growth 48h = P. falciparum growth inhibition at 48 hours (one generation); P. falciparum luciferase growth in erythrocytes, 48 h; 310,000 compounds, 5.9% hits; Potency, µM (titrated, usually from 28.7 µM), actives largely listed as inhibitors
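Firefly luciferase activity from engineered P. falciparum reports growth; inhibitors lower the luminescent signal. Cultures contained 2% hematocrit erythrocytes at 0.1% final parasitemia.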
FBPA Giardia inh = Giardia lamblia aldolase inhibition; A8B2U2; purified Giardia FBPA; Potency, µM (doses to about 59.6 µM), usual class: inhibitors; 290,000 compounds, 0.71% hits; AID 2451; also: nearly all actives have a fitted effect of over 55% in size
Target sequence (A8B2U2 whole entry, looked up): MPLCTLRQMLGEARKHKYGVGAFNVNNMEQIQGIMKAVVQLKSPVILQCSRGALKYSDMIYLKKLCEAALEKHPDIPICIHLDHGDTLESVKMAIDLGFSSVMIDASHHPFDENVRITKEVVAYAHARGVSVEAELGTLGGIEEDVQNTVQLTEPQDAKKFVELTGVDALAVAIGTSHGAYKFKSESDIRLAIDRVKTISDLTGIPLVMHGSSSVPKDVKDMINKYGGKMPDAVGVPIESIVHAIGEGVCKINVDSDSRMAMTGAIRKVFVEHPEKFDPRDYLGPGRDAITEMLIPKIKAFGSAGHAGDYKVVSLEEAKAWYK
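Giardia FBPA (40 nM reagent) was preincubated 10 min at RT with compound (up to 57.5 uM final), then substrate plus GAPDH/TPI/NAD/arsenate coupling system with diaphorase/resazurin was added; resorufin fluorescence (525/598 nm) was read after 20 min.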
Pf growth 96h = P. falciparum growth inhibition at 96 hour, primary screen for plastid delayed-death inhibitors | P. falciparum luciferase reporter growth, 96 h | Potency, µM (titrated, usually from 28.7 µM), most hits filed as inhibitors | 320,000 compounds, 6.9% hits
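P. falciparum expressing integrated firefly luciferase, in erythrocytes at 2% hematocrit, 0.05% parasitemia, incubated with compounds 96 h at 37 C, 5% CO2. Growth inhibition read as loss of luminescence; two-generation exposure targets delayed-death apicoplast inhibitors.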
Sm TGR inh = blocks Schistosoma mansoni thioredoxin glutathione reductase; Q962Y6; purified TGR, DTNB reduction, TNB absorbance 405 nm; Potency, µM (titrated, usually from 114 µM), actives largely listed as inhibitors; 360,000 compounds, 3% hits; also: nearly all actives have a fitted effect of over 60% in size
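First, TGR (20 nM dispensed) and NADPH were mixed with compound. Second, a 15 min room-temperature incubation followed. Third, further NADPH and then DTNB were added to start the reaction. Finally, TNB absorbance was monitored kinetically.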
HCMV inh = blocks human cytomegalovirus replication | HFF cells, HCMV-luciferase reporter, 72 h; active compounds read low | activity change, negative = inhibition, % at 57.5 µM | 410,000 compounds, 4.5% hits; in the data active = activity change below about -60%; inconclusive = no clear call, values can overlap the other calls; inactive = above about -39%
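Luciferase read-out from HCMV-luciferase-infected HFFs (MOI 1 PFU/cell) 72 h post infection at 37C; compounds added after 16 h cell attachment; activity normalized between buffer-only basal and Salinomycin (10uM) inhibitor controls.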
Large screens that a line does not name were inactive; ! = not confirmed by another sample. Most compounds without a hit are left out; they make up all but 14% or so of the library. Unless noted, calls follow the shape of the dose curve; as a rule, active = well fitted curve in the direction sought with a large enough effect; inconclusive = small, poorly fitted or top-dose-only effect, or another doubt; inactive = no such curve, though single readings can be large; an effect the other way counts as inactive or inconclusive.

COP(=O)(OC)C(Nc1ccccc1)c1ccccc1 (centres undefined)	Pf growth 96h 17µM
Cc1c(C(=O)Nc2ccccc2)c2cc(O)ccc2n1Cc1ccccc1	none
Cc1ccccc1Cn1ccc(NC(=O)CCSc2nc(-c3ccco3)cc(C(F)(F)F)n2)n1	none (no result: Pf growth 96h)
N#Cc1c(-c2ccccc2)cc(C2CC2)nc1N	none (no result: Pf growth 96h)
CCCCN(C)CCCNC(=O)C1CC(=O)N(Cc2ccc(OC)cc2)C1 (centres undefined)	Pf growth 96h 12µM
Cc1ccc(C2CC(c3ccccc3)n3ncnc3N2)cc1 (centres undefined)	Pf growth 96h 13µM
CN1CC(=O)NC1=NC(=O)c1ccc(Cl)c(S(=O)(=O)N2CCCCCC2)c1	Pf growth 48h inconclusive, Pf growth 96h 8.28µM
CCn1ncc(/C=C/C(=O)Nc2c(C)nn(Cc3ccc(Cl)cc3Cl)c2C)c1C	Pf growth 48h inconclusive, Pf growth 96h inconclusive, HCMV inh -102.8
CN(C(=O)Nc1ccccc1)C1CCCCC1	none
O=C(c1cccs1)N1CCN(c2nnc(-c3ccccc3)c3ccccc23)CC1	Pf growth 48h inconclusive, Pf growth 96h inconclusive
CCc1ccc(Nc2n[n+](-c3ccccc3)c(-c3c(Cl)cccc3Cl)s2)cc1	Pf growth 48h 10µM, FBPA Giardia inh inconclusive, Pf growth 96h inconclusive, HCMV inh -98
CCN1CCN(C(=O)CN(C)S(=O)(=O)c2ccc(OC)c(C)c2)CC1	none (no result: Pf growth 48h)
Cc1ccc(-c2nc3ncccn3c2NC2CCCC2)o1	none
COc1cc(NC(=S)N2CCN(S(=O)(=O)c3ccc(F)cc3)CC2)cc(OC)c1	Pf growth 48h 2.3µM
O=C(Nc1nccs1)c1cc(-c2ccco2)nc2ccccc12	Sm TGR inh 56.2µM
Cc1nc2nc(-c3ccco3)nn2c(C)c1Cl	Sm TGR inh 22µM (no result: Pf growth 96h)
O=C1C(Cc2ccccc2)NC(=S)N1Cc1ccccc1 (centres undefined)	none
Cc1ccc(C[n+]2c(-c3ccc(C)cc3)cc(-c3ccc(C)cc3)cc2-c2ccc(C)cc2)cc1	Pf growth 48h 0.329µM, Pf growth 96h inconclusive (no result: FBPA Giardia inh, HCMV inh)
C=C1C(=O)OC2CC1C(O)CC(C)=CCCC(C)=CC(O)CC2C (centres undefined)	none (no result: Pf growth 48h, FBPA Giardia inh, Pf growth 96h, Sm TGR inh)
COc1ccccc1CN1CC(C(=O)NCc2cccnc2)CC1=O (centres undefined)	Pf growth 96h 2.1µM
CCOC(=O)c1cc2c(=O)n3ccccc3nc2n(Cc2ccco2)c1=NC(=O)c1ccccc1Br	Sm TGR inh 1.6µM (no result: Pf growth 48h, FBPA Giardia inh, Pf growth 96h)
COc1ccc(/C=N/NC(=S)NCCc2ccccc2)cc1	Pf growth 48h inconclusive, Pf growth 96h inconclusive, HCMV inh inconclusive
CCOC(=O)c1c(NS(=O)(=O)c2ccccc2)n(CCCOC)c2nc3ccccc3nc12	Pf growth 48h 10µM, FBPA Giardia inh inconclusive, HCMV inh inconclusive
Cc1ccc2c(C(=O)N3CCN(c4ccccc4)CC3)cc(-c3cccnc3)nc2c1C	Pf growth 48h 2.3µM
COc1ccccc1N1CCN(c2csc3ccccc3c2=O)CC1	none (no result: Pf growth 48h, FBPA Giardia inh, Pf growth 96h)
OC(COc1cccc2ccccc12)CN1CCN(c2ccccc2)CC1 (centres undefined)	none
CCOC(=O)CC(=O)CSc1nc2cc(C)ccc2cc1C	Pf growth 48h inconclusive, Pf growth 96h 13µM
COc1cccc(COC(=O)CCNC(=O)c2ccc(Cl)cc2)c1OC	none (no result: FBPA Giardia inh)
Cc1ccc(CN2CC(C(=O)N3CCN(c4ccccc4Cl)CC3)CC2=O)cc1 (centres undefined)	Pf growth 48h 6.6µM, Pf growth 96h 12µM (no result: FBPA Giardia inh)
CCc1nc(SCc2ccccc2C)n[nH]1	FBPA Giardia inh inconclusive, Pf growth 96h 6.6µM
C=CCNc1nc(NC(C)(C)CO)nc(OCC)n1	Pf growth 96h 7.4µM
CC(=O)NC1=C(N(C)C2CCS(=O)(=O)C2)C(=O)c2ccccc2C1=O (centres undefined)	Pf growth 48h 13µM, FBPA Giardia inh 0.13µM, Pf growth 96h 2.1µM, Sm TGR inh inconclusive
COc1cc2c(c(OC)c1OC)-c1c(cc3c(c1OC)OCO3)CC(C)C(C)C2 (centres undefined)	none (no result: Pf growth 48h, Pf growth 96h, Sm TGR inh, HCMV inh)
CC1CCN(CCC(=O)Nc2ccc(Br)cc2)CC1	HCMV inh -68 (no result: Pf growth 48h, FBPA Giardia inh, Pf growth 96h, Sm TGR inh)
CC1CCN(N=Nc2nc3c([nH]2)c(=O)n(C)c(=O)n3C)CC1	none (no result: Pf growth 48h, FBPA Giardia inh, Pf growth 96h, Sm TGR inh)
Cc1cc2cc(CCNS(=O)(=O)c3ccc(Br)cc3)c(=O)[nH]c2cc1C	none (no result: Pf growth 48h, FBPA Giardia inh, Pf growth 96h)
Cc1nnc(N(C)C(=O)c2ccc3c(c2)OCO3)s1	none
c1ccc(N2CCN(c3nc4cc5c(cc4s3)OCO5)CC2)cc1	none
Cc1cccc(OCCC(=O)Nc2ccc(C)c(S(=O)(=O)N3CCOCC3)c2)c1	none (no result: Pf growth 48h, FBPA Giardia inh, Pf growth 96h, Sm TGR inh)
CCCn1c(SCC(=O)NC(=O)NCc2ccco2)n[nH]c1=O	Sm TGR inh 40µM (no result: HCMV inh)

Screening results deposited in PubChem by National Center for Advancing Translational Sciences (NCATS).
